Assay outcomes from PubChem BioAssay.
Most compounds without a hit are left out; they make up all but 17% or so of the library.
TDP1 cell noCPT: qHTS for Inhibitors of human tyrosyl-DNA phosphodiesterase 1 (TDP1): qHTS in cells in absence of CPT; actives 15% (n = 420,000); DT40 Tdp1-/- hTDP1 cells, no CPT, ATP luminescence, 48 h; AID 686978, 2013; Potency, µM (titrated, usually from 46.2 µM), without a hit: at the highest dose activity change, negative = growth inhibition, actives largely listed as inhibitors; also: % is scaled to controls: 0 for no effect and ±100 for the full control effect; nearly all actives have a fitted effect of over 55% in size
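Luminescent ATP content (CellTiter-Glo) served as the growth readout. Knockout chicken DT40 cells expressing human TDP1 were exposed to compounds without camptothecin for a minimum 48 hr at 37 °C.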
TDP1 cell CPT: DT40-hTDP1 cell growth loss with CPT; chicken DT40 Tdp1-/-;hTDP1 cells + 20 nM CPT, ATP luminescence, 48 h; Potency, µM (series often up to 46.2 µM), inactives show at the highest dose activity change, negative = growth inhibition, actives largely listed as inhibitors; actives 12% (n = 420,000); also: % is scaled to controls: 0 for no effect and ±100 for the full control effect; nearly all actives have a fitted effect of over 55% in size
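Cell growth measured by CellTiter-Glo luminescence after a minimum 48 h, 37 C compound exposure with 20 nM CPT in Tdp1-knockout DT40 cells stably expressing hTDP1, seeded 400/well; qHTS titration format.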
TDP1 block: blocks human tyrosyl-DNA phosphodiesterase 1 | Q9NUW8 | recombinant TDP1, AlphaScreen DNA substrate cleavage | Potency, µM (doses to about 130 µM), inactives show at the top dose activity change, negative = inhibition, usual class: inhibitors | actives 0.28% (n = 350,000) | AID 485290; also: % is scaled to controls: 0 for no effect and ±100 for the full control effect; nearly all actives have a fitted effect of over 40% in size
Target sequence (Q9NUW8 whole entry, looked up): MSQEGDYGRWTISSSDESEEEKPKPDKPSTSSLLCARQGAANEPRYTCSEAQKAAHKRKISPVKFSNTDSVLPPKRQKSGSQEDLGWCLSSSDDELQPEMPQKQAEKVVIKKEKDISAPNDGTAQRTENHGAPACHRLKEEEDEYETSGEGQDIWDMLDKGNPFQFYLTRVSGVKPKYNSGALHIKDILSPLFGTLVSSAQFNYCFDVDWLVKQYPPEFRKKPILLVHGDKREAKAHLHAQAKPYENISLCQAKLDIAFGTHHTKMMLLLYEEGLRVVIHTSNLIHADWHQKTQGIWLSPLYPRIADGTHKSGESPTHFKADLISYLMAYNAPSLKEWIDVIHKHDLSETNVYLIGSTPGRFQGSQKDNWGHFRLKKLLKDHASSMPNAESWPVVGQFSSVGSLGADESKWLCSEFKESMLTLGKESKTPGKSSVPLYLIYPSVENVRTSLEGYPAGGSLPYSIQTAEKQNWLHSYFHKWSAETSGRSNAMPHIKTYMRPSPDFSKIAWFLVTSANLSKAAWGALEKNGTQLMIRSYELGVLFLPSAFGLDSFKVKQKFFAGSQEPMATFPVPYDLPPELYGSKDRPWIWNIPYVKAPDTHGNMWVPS
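Tdp1 1 nM final; 15 min RT w/ cpd; substrate 15 nM, 5 min; beads 10 ug/ml, 10 min; AlphaScreen read. Neg ctrl: no enzyme.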
ClpP mod: qHTS Assay for Activators of ClpP; Potency, µM (highest dose often 57.5 µM), without a hit: top-dose activity change, negative = active; purified B. subtilis ClpP, FRET peptide cleavage, 20 min; ATP-dependent Clp protease proteolytic subunit (Bacillus subtilis (strain 168)), P80244; actives 1.9% (n = 340,000); active = well fitted falling curve with a large enough effect; inconclusive = small, poorly fitted or top-dose-only effect; inactive = no such curve, though single readings can be large or run the other way; also: the source files actives as falling curves though it sought activators and does not explain the sign; nearly all actives have a fitted effect of over 65% in size
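Buffer: 100 mM Tris/HCl pH8, 100 mM KCl, 0.05% low protease BSA, 2.5% glycerol, 0.01% Tween-20. ClpP 10 microg/mL final; 20 min RT; delta FRET normalized to ADEP and DMSO controls.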
* hit, by the source's call; ? = inconclusive; / = no result shown; [ ] = remark or other dose. Unless noted, calls follow the shape of the dose curve; as a rule, active = well fitted curve in the direction sought with a large enough effect; inconclusive = small, poorly fitted or top-dose-only effect, or another doubt; inactive = no such curve, though single readings can be large; an effect the other way counts as inactive or inconclusive. Potency is read from the fitted curve at half-maximal effect.

SMILES	TDP1 cell noCPT	TDP1 cell CPT	TDP1 block	ClpP mod
N#Cc1ccc(C(=O)NCc2ccc3c(c2)CCN3C(=O)c2ccc(F)cc2)cc1	23µM*	?	1%	-3%
Cc1nn(C)c(C)c1S(=O)(=O)N(CC(=O)NCCc1ccc(Cl)cc1)c1ccc(C(C)C)cc1	15µM*	16µM*	6%	2%
CCCCOC1CC(c2ccc(OCc3ccc(OC)cc3)c(OC)c2)N(C)O1 (configuration not stated)	?	?	2%	/
C1CCc2c(nc3nnnn3c2N2CCOCC2)C1	-19%	-5%	2%	-2%
O=C(NC1CC2CCCC(C1)N2C(=O)Nc1ccc(Cl)c(C(F)(F)F)c1)C1CC1 (configuration not stated)	16µM*	?	-6%	-4%
c1ccc(-c2nc(SCC3CCCCO3)n[nH]2)cc1 (configuration not stated)	?	8%	/	-10%
C[N+](C)(C)CCOP(=O)(O)OP(=O)([O-])OC[C@H]1O[C@@H](n2ccc(N)nc2=O)[C@H](O)[C@@H]1O	14%	2%	4%	4%
COc1ccc(/C=C/C(O)=C2/C(=O)N(C)C3(C)CC2c2ccccc2O3)cc1 (configuration not stated)	21µM*	23µM*	2%	?
COc1ccc(C(=O)OCCN2C(=O)c3ccccc3C2=O)cc1	-13%	-27%	-1%	0%
CCOC(=O)c1sc2ccccc2c1S(=O)(=O)Nc1ccc(OC)c(Cl)c1	-29%	?	8%	0%
O=C(CSc1ncc(-c2ccccc2)n1C1CCCC1)N1CCc2ccccc21	21µM*	23µM*	3%	-1%
CC(C)(N)C(=O)N[C@@H](Cc1cnc[nH]1)C(=O)N[C@H](Cc1ccc2ccccc2c1)C(=O)N[C@H](Cc1ccccc1)C(=O)N[C@@H](CCCCN)C(N)=O	/	/	11%	/
Cc1cc(C)n2c(Nc3c(C)cccc3C)c(-c3cccnc3)nc2n1	-19%	6%	/	-4%
O=C(CN(Cc1cccs1)C(=O)CCC(=O)Nc1ccccn1)NCc1ccccc1	?	-5%	1%	/
CC(C)(C)c1nn(-c2ccccc2)c2[nH]c(=O)c(CNc3ccc4c(c3)OCCO4)cc12	-20%	-30%	12%	-5%
Cc1ccc(S(=O)(=O)N2CCCCC2CCNC(=O)C(=O)NCc2ccccc2)cc1 (configuration not stated)	2.9µM*	3.3µM*	/	-7%
O=C(CCN1CCCCC1)c1cccc(Cl)c1	?	21µM*	/	0%
COc1ccc(CN(C(=O)c2nsc(Cl)c2Cl)C(C(=O)NC2CCCCC2)c2ccc(OC)cc2)cc1 (configuration not stated)	23µM*	5.8µM*	-1%	1%
Cc1ccccc1N1CCN(C2CCCN(C(=O)c3ccsc3)C2)CC1 (configuration not stated)	?	?	5%	2%
CCNC(=O)C1(C)CCN(C(=O)c2ccc(C(=O)OC)cc2)C1 (configuration not stated)	-11%	0%	/	2%
COc1ccc(C(=O)NC2CCCCCC2)cc1S(=O)(=O)N1CCOCC1	2%	-22%	3%	25µM*
COCCN(C(=O)Cc1ccc(S(=O)(=O)N2CCOCC2)s1)c1c(N)n(CC(C)C)c(=O)[nH]c1=O	1%	7%	/	-4%
COc1ccc(-c2nnn(CC(=O)N(CC3CCCO3)C(C(=O)NC(C)(C)C)c3ccco3)n2)cc1OC (configuration not stated)	-29%	-5%	3%	/
CCOC(=O)N1CCC(NS(=O)(=O)c2ccc(C)cc2)CC1	?	-26%	4%	1%
OCCNc1nc(N2CCN(c3ccccc3)CC2)nc2ccccc12	?	23µM*	9%	-4%
SMILES	TDP1 cell noCPT	TDP1 cell CPT	TDP1 block	ClpP mod
Cc1cc(=O)n(CC(=O)NC(C)c2ccccc2)c2c1c(C)nn2C (configuration not stated)	8.2µM*	15µM*	/	4%
Cc1cc(NS(=O)(=O)c2ccc(NC(=O)CSc3nc4ncccc4[nH]3)cc2)nc(C)n1	10%	13%	4%	-10%
O=C(c1ccccc1F)N1CCN(c2ccc([N+](=O)[O-])c(NCC3CCCO3)c2)CC1 (configuration not stated)	18µM*	?	4%	0%
Cc1cccc(-c2cc(NCCc3cccnc3)n3nccc3n2)c1	-3%	-17%	/	4%
Cc1ccc(S(=O)(=O)Oc2cccc(/C=N/n3cnnc3)c2)cc1	8.2µM*	8.2µM*	2%	-2%
O=C(Nc1ccnc(-c2cccnc2)n1)c1cccc(Cl)c1Cl	23µM*	21µM*	3%	-3%
O=c1[nH]c(=O)n(Cc2ccco2)c2c1C(C(F)(F)F)(C(F)(F)F)N=C(c1ccc(F)cc1)N2	6.5µM*	12µM*	-8%	?
CCOC(=O)c1c(Nc2ccc(OC)cc2)nnc(-c2ccccc2)c1-c1ccccc1	23µM*	23µM*	/	0%
CC(C)(C)OC(=O)[C@H](Cc1ccccc1)NC(=O)c1nc[nH]c1C(=O)N[C@@H](Cc1ccccc1)C(=O)OC(C)(C)C	18µM*	15µM*	8%	-4%
CCCSCCCNC(=O)CN1C(=O)CCn2nc(-c3cn(C)c4ccccc34)cc21	?	?	7%	-7%
CCn1c(CN2CCN(C)CC2)nc2cc(NC(=O)c3cc(OC)c(OC)c(OC)c3)ccc21	-26%	-21%	3%	-3%
COc1ccc(N2C(=O)c3ccccc3NC2c2ccc(OC)c(CSc3ccccn3)c2)cc1 (configuration not stated)	-23%	-14%	4%	25µM*
CCN1CCN(c2nc3c(C)cccn3c(=O)c2/C=C(\C#N)C(=O)NC)CC1	0%	22%	/	1%
COc1cccc(CNC(=O)CCc2c(C)c3cc4c(C)coc4cc3oc2=O)c1	16µM*	13µM*	5%	4%
Cc1ccc(/C=C/C(=O)Nn2cnnc2)cc1	15µM*	?	4%	-3%
COc1ccccc1-c1ccnc(-n2ncc(C(=O)N(C)CCc3ccccn3)c2C)n1	8%	8%[9.04 µM]	/	/
Cc1ccc(S(=O)(=O)N(C)C[C@H]2OCc3cnnn3CCCC(=O)N([C@H](C)CO)C[C@H]2C)cc1	-20%	-5%	/	-3%
O=C(Nc1cc(Cl)cc(Cl)c1)C(NCCO)c1ccccc1 (configuration not stated)	?	-2%	-9%	-1%
CN(C(=O)c1cccc(NC(=O)Cc2cccc(NC(=O)C3CCCN(C(=O)C4CCCC4)C3)c2)c1)C1CCC1 (configuration not stated)	?	16µM*	/	1%
CCCOc1ccc2c(c1)C(=NN=C(N)N)c1cc(OCCC)ccc1-2	23µM*	26µM*	/	/
CSc1ccc(CN(C)CC(=O)Nc2ccc(NC(C)=O)cc2)cc1	?	-24%	7%	/
CCOC(=O)c1cccnc1SCC(=O)Nc1ccc(C)cc1C	?	?	8%	2%
COc1ccc(CCNC(=O)COC(=O)c2ccccn2)cc1	-13%	1%	0%	/
